# In PubChem BioAssay (NCATS):
# Results filed as inconclusive are left out. A call without a number means that no potency is given here. Active and inactive are the calls of the source. Calls come from the whole dose curve; as a rule, active = well fitted inhibition curve with a large enough effect; inconclusive = small, poorly fitted or top-dose-only effect; inactive = flat fitted curve, though single readings scatter.
# Test: qHTS for Inhibitors of Plasmodium falciparum (DD2) proliferation (AID 504314)
# Settings: P. falciparum Dd2 in erythrocytes, SYBR Green growth, 72 h; series mostly up to 1.12 µM
# Text: Plasmodium falciparum is a virulent malarial parasite that kills 1-2 million people worldwide each year. Malaria not only inflicts tremendous suffering and morbidity on the human population, but has dramatically influenced the course of civilization with profound sociological and economic implications (Shah, S. 2010). Transmitted by mosquitoes, the sporozoite form of the parasite enters the blood stream to infect hepatocytes, where they become merozoites that infect red blood cells (erythrocytes). Within erythrocytes, merozoites begin a […] cycle of growth and division, after which the parasite is released to infect new red blood cells. Gametocytes, which form within erythrocytes as well, circulate in the bloodstream and are ingested by the mosquito, thereby completing the life cycle (see CDC website). To profile malarial lines for differential chemical responses and to identify inhibitors of malarial growth, an assay that measures P. falciparum growth and replication within erythrocytes was employed. This assay uses a DNA binding fluorescent dye (SYBR Green) to detect parasite DNA following cell lysis. Because mature erythrocytes lack DNA, only Plasmodium-derived DNA is detected. The P. falciparum line cp250, derived from a malarial isolate from Cambodia, (Mu, J., et al. 2010) was added to the panel of lines, Dd2, HB3, 7G8 and GB4 in this study.
# Laboratory of Assay Development and Screening Technology [ADST] and NIH Chemical Genomics Center [NCGC]
# Boston University, Chemistry Department, Center for Chemical Methodology and Library Development [CMLD-BU]
# NIH National Institute of Allergy and Infectious Diseases [NIAID]
# ADST Assay Protocol Summary:
# The 1536-well SYBR Green viability assay was based on the method of Bennett et al (2004) and described previously in 1536-well format (Yuan J., et al. 2009). For screening 3 ul culture medium was dispensed into 1536 well black clear bottom plates (Aurora Biotechnologies) using a Multidrop Combi (Thermo Fisher Scientific Inc.), 23 nL compounds in DMSO were added by a pin transfer (Cleveland, P.H. and Koutz, P.J, 2005) using a pin tool-based delivery system (Kalypsys), and 5 ul of erythrocytes infected with P. falciparum one of five lines (cp250, Dd2, HB3, 7G8 or GB4, 0.3% parasitemia, 2.5% hematocrit final concentration) were added. The plates were incubated at 37C in a humidified incubator in 5% CO2 for 72 h, and 2 ul lysis buffer (20 mM Tris HCl, 10 mM EDTA, 0.16% saponin, 1.6% triton X, 10X SYBR Green I (supplied as 10,000X final concentration by Invitrogen) was added to each well. The plates were mixed for 25 sec with gentle shaking and incubated overnight at room temperature in the dark. The following morning, fluorescence intensity at 485(14) nm excitation and 535(25) nm emission wavelengths was measured on an EnVision (Perkin Elmer) plate reader. Plate reads were normalized relative to the control inhibitor (0.29 uM artemisinin) and vehicle (DMSO) wells present on each plate and then corrected by an algorithm using vehicle-only control plates at the beginning and end of the compound plate stack.
# Shah, S. (2010). The Fever: how malaria has ruled humankind for 500,000 years. New York, Sarah Crichton Books.
# CDC web site, http://www.cdc.gov/malaria/about/biology/index.html
# Mu, J., Myers, R.A., Jiang, H., Liu, S., Ricklefs, S., Waisberg, M., Chotivanich, K., Wilairatana, P., Krudsood, S., White, N.J., et Plasmodium falciparum genome-wide scans for positive selection, recombination hot spots and resistance to antimalarial drugs Nature Genetics 2010, 42, pp 268-271
# Bennett TN, Paguio, M., Gligorijevic, B., Seudieu, C., Kosar, A. D., Davidson, E., and Roepe, P. D. Novel, rapid, and inexpensive cell-based quantification of antimalarial drug efficacy Antimicrobial Agents Chemother. 2004, 48(5): pp 1807-10
# Yuan J, Johnson RL, Huang RL, Wichterman J, Jiang HY, Hayton K, Fidock DA, Wellems TE, Inglese J, Austin CP, Su XZ. […]
# Potency is the fitted concentration of half-maximal effect.
row,Compound,Potency
1,C[C@H]1Cc2c(COc3ccccc3)nc3c(c2CO1)CN(S(=O)(=O)c1ccc(C#N)cc1)CC3,inactive
2,C#CCCOC(=O)N1C2=NC(C(=O)OC)=C(C(=O)OC)[C@@H]3N(C)c4ccc(OC)cc4[C@]23C[C@H]1C(=O)OC,inactive
3,CC#CCN1c2ccccc2[C@]23C[C@@H](C(=O)OC)N(C(=O)c4cc(C)oc4C)C2=NC(C(=O)OC)=C(C(=O)OC)[C@H]13,inactive
4,COC(=O)C1=C(C(=O)OC)[C@@H]2Nc3ccccc3[C@@]23C[C@@H](C(=O)OC)N(S(=O)(=O)c2ccc(C(F)(F)F)cc2)C3=N1,inactive
5,COc1ccc(-c2nc3c(c4c2C[C@H](c2ccccc2)OC4)CN(S(=O)(=O)c2ccc(C#N)cc2)CC3)c(C)c1,inactive
6,CCCCc1nc2c(c3c1C[C@H](C)OC3)CN(S(=O)(=O)c1ccc3c(c1)OCCN3C)CC2,inactive
7,CCCCC1=CC2=CC(=O)C(C)(OC(=O)CC)C(=O)C2=CN1c1ccncc1 (stereo not given),inactive
8,CC1(OC(=O)CCc2ccccc2)C(=O)C=C2C=C(c3ccc(C#N)cc3)N(Cc3ccco3)C=C2C1=O (stereo not given),inactive
9,COC(=O)C1=C(C(=O)OC)[C@@H]2N(C)c3ccccc3[C@@]23C[C@@H](C(=O)OC)N(S(=O)(=O)c2ccc4c(c2)OCCN4C)C3=N1,inactive
10,COCC(=O)N1CCc2nc(COc3ccccc3)c3c(c2C1)CO[C@@H](C)C3,inactive
11,COC(=O)CCC(=O)OC1(C)C(=O)C2=CN(C(CO)CO)C(c3ccc(OC)cc3)=CC2=C(Br)C1=O (stereo not given),inactive
12,COC(=O)C1=C(C(=O)OC)[C@@H]2N(Cc3ccccc3)c3ccccc3[C@@]23C[C@@H](C(=O)OC)N(C(=O)c2ccc(Br)cc2)C3=N1,inactive
13,COC(=O)CCC(=O)OC1(C)C(=O)C=C2C=C(C3CC3)N(C(CO)CO)C=C2C1=O (stereo not given),inactive
14,CC=Cc1cc2ccccc2c2c(C(=O)OC)c(C(=O)OC)c(C(=O)OC)n12,inactive
15,CCCCC1=CC2=CC(=O)C(C)(OC(=O)CC)C(=O)C2=CN1CC(C)C (stereo not given),inactive
16,O=C(C=Cc1ccc2c(c1)OCO2)c1ccccc1,inactive
17,CCCCc1nc2c(c3c1C[C@H](C)OC3)CN(C(=O)Cc1cccc(OC)c1)CC2,inactive
18,CC#CCN1c2ccccc2[C@]23C[C@@H](C(=O)OC)N(C(=O)c4cccs4)C2=NC(C(=O)OC)=C(C(=O)OC)[C@H]13,inactive
19,CCCC[C@]12Cc3cc(OC)c(OC)cc3[C@H](O1)C1=C(O2)C(=O)c2ccccc2C1=O,3000 nM (active)
20,CCCCC1=CC2=CC(=O)C(C)(OC(=O)CC)C(=O)C2=CN1CCc1c[nH]c2ccccc12 (stereo not given),inactive

row,Compound,Potency
1,COC(=O)C1=C(C(=O)OC)[C@@H]2N(C)c3ccc(OC)cc3[C@@]23C[C@@H](C(=O)OC)N(S(=O)(=O)c2ccc(C#N)cc2)C3=N1,inactive
2,COC(=O)N[C@@H](c1ccccc1)[C@]1(C(=O)OC)CCCC1=O,inactive
3,C[C@H]1Cc2c(-c3ccccc3)nc3c(c2CO1)CN(C(=O)c1cc(I)ccc1F)CC3,inactive
4,COC(=O)CCCC1=CC2=C(c3ccccc3)C(=O)C(C)(OC(=O)C3CCCC3)C(=O)C2=CN1CC(C)C (stereo not given),inactive
5,CC1(C)O[C@@H]2[C@@H](O1)C(c1ccccc1)(c1ccccc1)OP(=O)(O)OC2(c1ccccc1)c1ccccc1,inactive
6,CCCCC1=CC2=C(c3ccco3)C(=O)C(C)(OC(=O)c3ccc(OC)cc3)C(=O)C2=CN1CCOC (stereo not given),inactive
7,COC(=O)CC1c2ccccc2C=C(/C=C/c2ccc3c(c2)OCO3)N1C(=O)OC (stereo not given),inactive
8,CCCCC1=CC2=CC(=O)C(C)(OC(=O)CC)C(=O)C2=CN1C1CCCC1 (stereo not given),inactive
9,COC(=O)C1=C(C(=O)OC)[C@@H]2Nc3ccccc3[C@@]23C[C@@H](C(=O)OC)N(C(=O)c2cc(C)oc2C)C3=N1,inactive
10,COC(=O)C1=C(C(=O)OC)[C@@H]2Nc3ccccc3[C@@]23C[C@@H](C(=O)OC)N(C(=O)c2ccco2)C3=N1,inactive
11,COC(=O)[C@@H]1[C@@H](C)N(CCc2cc(OC)c(OC)c(OC)c2)C(=O)N[C@H]1c1ccccc1,inactive
12,C=C[C@@]1(C)CC[C@H](O)[C@H]2C(=O)CCC[C@H]21,inactive
13,COC(=O)C1=C(C(=O)OC)[C@@H]2Nc3ccccc3[C@@]23C[C@@H](C(=O)OC)N(S(=O)(=O)c2ccc(C#N)cc2)C3=N1,inactive
14,CCN1C(=O)N(C)[C@@H](c2ccccc2)C(C(C)=O)=C1C,inactive
15,COC(=O)[C@H]1[C@@H](C)N(Cc2ccccc2)C(=O)N[C@H]1c1ccccc1,inactive
16,COC(=O)[C@]1(C)C=C[C@@H](C)[C@H](c2ccccc2Br)N1C(=O)C(F)(F)F,inactive
17,C=CCOC(=O)C(C(C)=O)[C@@H](NC(=O)OC)c1cccc(C(F)(F)F)c1 (stereo not given in full),inactive
18,COC(=O)CCC(=O)OC1(C)C(=O)C2=CN(CCCCO)C(c3ccc(OC)cc3)=CC2=C(Br)C1=O (stereo not given),inactive
19,CC#CCN1c2ccccc2[C@]23C[C@@H](C(=O)OC)N(S(=O)(=O)c4c(C)noc4C)C2=NC(C(=O)OC)=C(C(=O)OC)[C@H]13,inactive
20,COC(=O)C1=C(C(=O)OC)[C@@H]2N(C)c3ccc(OC)cc3[C@@]23C[C@@H](C(=O)OC)N(S(=O)(=O)c2ccc([N+](=O)[O-])cc2)C3=N1,inactive
